PubChem BioAssay (NCI)
This is part of a sample that, as a whole, favours compounds with a hit. Of some 83,000 tested, about 20% had one in any assay.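 Treatment: one concentration, 48 hours, 96-well format. Scoring: percent growth, with anything below 10 considered active.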

What was measured:
Assay in all cases: NCI-60 one-dose screen, 48 h (100 = growth as untreated, 0 = no growth, -100 = all killed)
Conditions in all cases: 10 µM unless noted
NCI-H23 lung = tested on: NCI-H23 lung
NCI-H226 lung = tested on: NCI-H226 lung
NCI-H322M lung = tested on: NCI-H322M lung
HOP-62 NSCLC = tested on: HOP-62 NSCLC
NCI-H460 lung = tested on: NCI-H460 lung
HOP-92 NSCLC = tested on: HOP-92 NSCLC
NCI-H522 lung = tested on: NCI-H522 lung
A549/ATCC NSCLC = tested on: A549/ATCC NSCLC
786-0 renal = tested on: 786-0 renal
COLO 205 colon = tested on: COLO 205 colon
DU-145 prostate = tested on: DU-145 prostate
K-562 leukemia = tested on: K-562 leukemia
MALME-3M melanoma = tested on: MALME-3M melanoma
MDA-MB-231 breast = tested on: MDA-MB-231 breast
RXF 393 renal = tested on: RXF 393 renal
SF-268 CNS = tested on: SF-268 CNS
SF-295 CNS = tested on: SF-295 CNS
SF-539 CNS = tested on: SF-539 CNS
M14 melanoma = tested on: M14 melanoma

Measured: growth

O=C1Nc2cc(Cl)ccc2/C1=C/c1ccc(N2CCOCC2)s1
inactive: NCI-H23 lung 109% | NCI-H226 lung 92.9% | NCI-H322M lung 101% | HOP-62 NSCLC 99.4% | NCI-H460 lung 112% | HOP-92 NSCLC 89.4% | NCI-H522 lung 101% | A549/ATCC NSCLC 103% | 786-0 renal 88.5% | COLO 205 colon 95.1% | DU-145 prostate 110% | K-562 leukemia 98.5% | MALME-3M melanoma 96.5% | MDA-MB-231 breast 99% | RXF 393 renal 93.9% | SF-268 CNS 114% | SF-295 CNS 86.8% | SF-539 CNS 92.3% | M14 melanoma 111%

CCN(CC)CCCNc1nc(C)cc(Nc2ccc3nc(C)cc(N)c3c2)n1
inactive: NCI-H23 lung 93% | NCI-H226 lung 104% | NCI-H322M lung 95.5% | HOP-62 NSCLC 81% | NCI-H460 lung 110% | HOP-92 NSCLC 97.5% | NCI-H522 lung 93.3% | A549/ATCC NSCLC 81% | 786-0 renal 97.8% | COLO 205 colon 97.4% | DU-145 prostate 116% | K-562 leukemia 106% | MALME-3M melanoma 107% | MDA-MB-231 breast 103% | RXF 393 renal 117% | SF-268 CNS 92.9% | SF-295 CNS 95.1% | SF-539 CNS 103% | M14 melanoma 96.6%

O=C1CCC(=O)N1Cc1ccccc1
inactive: NCI-H23 lung 86.7% | NCI-H226 lung 89.5% | NCI-H322M lung 98.2% | HOP-62 NSCLC 107% | NCI-H460 lung 106% | HOP-92 NSCLC 89.9% | NCI-H522 lung 102% | A549/ATCC NSCLC 102% | 786-0 renal 104% | COLO 205 colon 111% | DU-145 prostate 105% | K-562 leukemia 108% | MALME-3M melanoma 110% | MDA-MB-231 breast 98% | RXF 393 renal 87% | SF-268 CNS 94.7% | SF-295 CNS 102% | SF-539 CNS 105% | M14 melanoma 94.7%

C=CCc1cc(Cl)cc2c(OC(C)=O)c(C(C)=O)c(-c3ccccc3)nc12
inactive: NCI-H23 lung 91.8% | NCI-H226 lung 103% | NCI-H322M lung 106% | HOP-62 NSCLC 89.2% | NCI-H460 lung 106% | HOP-92 NSCLC 105% | NCI-H522 lung 96.4% | A549/ATCC NSCLC 102% | 786-0 renal 107% | COLO 205 colon 108% | DU-145 prostate 112% | K-562 leukemia 109% | MALME-3M melanoma 104% | MDA-MB-231 breast 90.7% | RXF 393 renal 130% | SF-268 CNS 109% | SF-295 CNS 114% | SF-539 CNS 110% | M14 melanoma 104%

Cc1ccc2nc(-c3c(CCCO)noc3N)[nH]c(=O)c2c1
inactive: NCI-H23 lung 130% | NCI-H226 lung 99.9% | NCI-H322M lung 89.6% | HOP-62 NSCLC 103% | NCI-H460 lung 108% | HOP-92 NSCLC 65.7% | NCI-H522 lung 103% | A549/ATCC NSCLC 101% | 786-0 renal 98.6% | COLO 205 colon 121% | DU-145 prostate 117% | K-562 leukemia 68% | MALME-3M melanoma 96.6% | MDA-MB-231 breast 105% | RXF 393 renal 153% | SF-268 CNS 111% | SF-295 CNS 99.6% | SF-539 CNS 97.3% | M14 melanoma 107%

O=C1CCCCN1CCCCC#Cc1ccccc1C#Cc1ccc([N+](=O)[O-])cc1
inactive: NCI-H23 lung 59% | NCI-H226 lung 57.1% | NCI-H322M lung 71% | HOP-62 NSCLC 64.9% | NCI-H460 lung 11.5% | HOP-92 NSCLC 39.6% | NCI-H522 lung 56.3% | A549/ATCC NSCLC 50.1% | 786-0 renal 60.6% | COLO 205 colon 45.8% | DU-145 prostate 71.1% | K-562 leukemia 33.9% | MALME-3M melanoma 55.7% | MDA-MB-231 breast 59.3% | RXF 393 renal 23.5% | SF-268 CNS 40.3% | SF-295 CNS 75.9% | SF-539 CNS 37.6% | M14 melanoma 59.5%
